Experimental data from PubChem BioAssay AID777 (Sanford-Burnham Center for Chemical Genomics, 2007).
In all, about 96,000 compounds went through this assay and about 19,000 (20%) were called active.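 How the source made its calls: active means blocking of liver enzyme CYP2C9 beyond about 50% at 5 µM (limit read from the data); inactive means the rest.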 These entries were drawn from the full list.

Target: Cytochrome P450 2C9 (Homo sapiens) (UniProt P11712)
Experiment: blockers of cytochrome P450 2C9 activity – biochemical, luminescence, ADME assay, primary screen (AID 777)
Details: CYP2C9 Supersomes, luciferin-H conversion, at 5 µM, hits give high values

Sequence of Cytochrome P450 2C9 (Homo sapiens) (P11712 whole entry, looked up): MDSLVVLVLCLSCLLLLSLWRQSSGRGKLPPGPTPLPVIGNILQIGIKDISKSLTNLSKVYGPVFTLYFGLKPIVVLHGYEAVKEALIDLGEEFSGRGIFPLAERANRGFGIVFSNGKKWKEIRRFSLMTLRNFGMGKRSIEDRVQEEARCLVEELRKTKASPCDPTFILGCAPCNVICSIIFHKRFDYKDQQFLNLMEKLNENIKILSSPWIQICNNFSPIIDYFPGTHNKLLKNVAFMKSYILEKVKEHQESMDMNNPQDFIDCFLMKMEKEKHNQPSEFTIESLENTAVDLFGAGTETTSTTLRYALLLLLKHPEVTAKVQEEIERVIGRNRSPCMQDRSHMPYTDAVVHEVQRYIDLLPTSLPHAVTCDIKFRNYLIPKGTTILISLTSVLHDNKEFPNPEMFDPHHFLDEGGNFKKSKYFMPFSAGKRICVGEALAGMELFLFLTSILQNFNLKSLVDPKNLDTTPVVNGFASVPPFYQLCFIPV

SMILES | inhibition
Cn1ncc2c(Nc3cccc4ccccc34)ncnc21 | -1.5% (inactive)
CCCOc1ccc(NC(=O)C2CCCNC2=O)cc1 (stereo not given) | 1.9% (inactive)
CCOC(=O)Cn1c(-c2cccnc2Cl)nc2ccccc21 | 10.6% (inactive)
CC1(C)C/C(=C(/C#N)C(N)=O)CCO1 | -18.3% (inactive)
Cc1ccc(S(=O)(=O)NCc2nc3ccccc3c(=O)n2N)cc1 | -7.2% (inactive)
CCc1ccc(NC(=O)CSc2nnc(-c3cnccn3)n2Cc2ccco2)cc1 | 41.8% (inactive)
COc1cc(C(=S)N2CCOCC2)cc(OC)c1OC(=O)c1cc([N+](=O)[O-])cc([N+](=O)[O-])c1 | -5% (inactive)
Cn1c(=O)c2c(nc(N3CCCCCC3)n2CC(O)COc2ccc(Cl)cc2)n(C)c1=O (stereo not given) | 20% (inactive)
Cc1ccccc1OC(=O)Cn1c(C(F)(F)F)nc2ccccc21 | 30.1% (inactive)
O=C(O)CCC(=O)N(Cc1cccs1)Cc1cccs1 | 31.5% (inactive)
O=C(CCCCn1c(=O)[nH]c2ccccc2c1=O)NCc1ccc2c(c1)OCO2 | 69% (active)
COc1ccc(/C=C2/S/C(=N/N=C3\CC4CCC3(C)C4(C)C)NC2=O)cc1 (stereo not given) | -0.8% (inactive)
COC(=O)c1ccc(CSc2nc3ccccc3c(=O)n2-c2cccc(OC)c2)o1 | 100% (active)
Cc1ccc(C(=O)Nc2c(C#N)c(C)c(C)n2Cc2ccccc2)cc1 | 22.4% (inactive)
O=C(COc1ccc(/C=N/NS(=O)(=O)c2ccccc2)cc1)NCCc1ccccc1 | 5.3% (inactive)
CCN(CC)S(=O)(=O)c1ccc2c3c(cccc13)C(=O)S2 | -46.8% (inactive)
CCN(CC)Cc1cc(C(C)=O)ccc1O | -7.4% (inactive)
Cc1c(CCO)c(=O)n(-c2ccccc2)n1S(=O)(=O)c1ccc(F)cc1 | 37.6% (inactive)
CCOC(=O)c1c(-c2ccccc2)csc1NC(=S)NC(=O)c1ccccc1 | 55% (active)
C=CCn1c(-c2ccc3[nH]c(C)c(C)c3c2)n[nH]c1=S | 31.1% (inactive)
O=C(CCc1ccccc1)Nc1ccc(NC(=O)C2CC2)nc1 | 25.9% (inactive)
CC12COC3(C(=O)Nc4ccc(Cl)cn4)CC1CCC32C (stereo not given) | 11.1% (inactive)
CC1CCCN(c2ccc(C(=O)NCCc3ccccc3)cn2)C1 (stereo not given) | 80.7% (active)
CCN1C(=O)/C(=C\N2CCOCC2)SC1=S | 8.1% (inactive)
CCc1ccccc1NC(=O)/C(=C/c1ccccc1)c1ccccc1 | 16.4% (inactive)

SMILES | inhibition
Cc1ccc(S(=O)(=O)NCC(=O)OCC(=O)N2CCc3ccccc32)cc1 | -28.2% (inactive)
Cc1ccccc1NC(=O)Cc1nnc(SCC(=O)N2CCN(c3ccccc3)CC2)n1C | 13.3% (inactive)
Cc1cc(C(=O)NCCCc2ccccc2)no1 | 2.4% (inactive)
Nn1c(SCC(=O)NC(=O)NC2CCCC2)nnc1-c1ccccc1F | 44% (inactive)
CCc1nnc(NC(=O)CCC(=O)O)s1 | -9.1% (inactive)
N#Cc1cccc(CSc2nnc(CCCO)n2-c2ccccc2)c1 | 11.5% (inactive)
CCOC(=O)N1CCC(NC(=O)CN2C(=O)COc3ccc(C(C)(C)C)cc32)CC1 | 10.3% (inactive)
Cc1ccc(C(=O)c2c(NC(=O)c3ccccc3)sc(C)c2C)cc1 | 43% (inactive)
CCCCCCSc1nsc(N)n1 | 1.5% (inactive)
COC(=O)C1=CN(C)C=C(C(=O)OC)C1c1ccc(Cl)cc1Cl | 28% (inactive)
COc1ccc(CCNC(=O)CSc2nnc(CNC(=O)c3cccs3)o2)cc1OC | 17.8% (inactive)
CC(C)C[C@@H](N)c1nnc(SCC(=O)c2ccc(Cl)cc2)o1 | 49.8% (inactive)
COc1ccc(/C=N\NC(=O)c2sc(N)nc2C)cc1OC | 5.4% (inactive)
Cc1c2cnn(-c3ccccc3)c(=O)c2c(C)n1CCCC(=O)N1CCN(C)CC1 | -0.9% (inactive)
Cc1cccc(-n2c(N)c(C(=O)N3CCN(C)CC3)sc2=S)c1 | 19.9% (inactive)
O=C(c1cccs1)N1CCN(C(=O)N2CCOCC2)CC1 | -2% (inactive)
COC(=O)c1ccc(COC(=O)c2c(C)nn(Cc3ccccc3Cl)c2Cl)o1 | 83.3% (active)
O=C(Nc1cnccn1)c1cccnc1 | -0.8% (inactive)
Cc1nc2ccccc2c(-c2ccccc2)c1C(=O)c1ccccc1 | 19.7% (inactive)
C=CCn1c(SCC(=O)Nc2nc3ccccc3s2)nnc1-c1ccccc1O | 56.6% (active)
O=C(CN1CCN(S(=O)(=O)c2ccc(F)cc2)CC1)Nc1ccccc1F | 40.4% (inactive)
c1ccc2c(c1)OCC(c1nn3cnnc3s1)O2 (stereo not given) | 7% (inactive)
COc1ccc(S(=O)(=O)N2CCCC2)c(C)c1C | -147% (inactive)
Cc1nnc(SCc2cc(=O)[nH]c(N3CCN(Cc4ccccc4)CC3)n2)s1 | 56.4% (active)
CC1CC(C)CN(CC(=O)N2c3ccccc3CCc3ccccc32)C1 (stereo not given) | -3.1% (inactive)

SMILES | inhibition
Cc1ccc(CNC(=O)CCCNC(=O)c2ccc(Cl)cc2)n1C | 80.5% (active)
CC(C)(C)n1nnnc1C(c1ccc(F)cc1)N1CCN(Cc2ccc3c(c2)OCO3)CC1 (stereo not given) | 30.9% (inactive)
Cc1ccc(C)c(NC(=O)C2CC(=O)N(C(C)C)C2)c1 (stereo not given) | -14.4% (inactive)
Cc1ccc(C2(c3ccc(C)cc3)NC(=O)N(Cc3c(C)noc3C)C2=O)cc1 | 60.8% (active)
O=C(NCCc1ccccc1)/C(=C\c1ccc([N+](=O)[O-])cc1)NC(=O)c1ccccc1 | 3.8% (inactive)
O=C(COC(=O)c1ccc(S(=O)(=O)N2CCc3ccccc3C2)cc1)NC(=O)NCc1ccco1 | 10.9% (inactive)
CCOC(=O)c1ccc(N2C(=O)CC(N(C)Cc3ccccc3)C2=O)cc1 (stereo not given) | -9.5% (inactive)
Cn1c(Cc2cccc3ccccc23)nnc1SCC(=O)N1CCN(c2cccc(Cl)c2)CC1 | -15.6% (inactive)
Cc1ccc(NC(=S)NC(=O)c2ccc(-c3ccccc3)cc2)c(C)c1 | 19% (inactive)
COc1ccccc1-c1nnc(SCC(=O)Nc2ccccc2)o1 | -62.2% (inactive)
CC(C)[C@H](NC(=O)Nc1ccc(S(N)(=O)=O)cc1)C(=O)O | -7.3% (inactive)
CCN1C(=O)CS/C1=N\c1nccs1 | 17.8% (inactive)
Cc1cccc(N2CC(C)Cn3c2nc2c3c(=O)n(CC(=O)OCc3ccccc3)c(=O)n2C)c1 (stereo not given) | 86.9% (active)
Cc1cc(NS(=O)(=O)c2ccccc2)no1 | 12.3% (inactive)
CCOc1ccc(Cn2nnc(C(=O)NCc3ccccc3)c2N)cc1 | -2.2% (inactive)
Cc1ccc(NC(=O)c2ccc(CSc3ncnc4nc[nH]c34)cc2)c(C)c1 | -76.5% (inactive)
O=c1c(-c2ccccc2)coc2c(CN3CCOCC3)c(O)ccc12 | 7.7% (inactive)
O=C(NCCN1CCOCC1)c1c(F)c(F)c(F)c(F)c1F | -21.8% (inactive)
O=C1CCCCC(=O)c2ccccc2N1 | 14.5% (inactive)
Cn1c(-c2ccc(F)cc2)cnc1SCC(=O)NCc1ccco1 | 9.5% (inactive)
CCn1c(=N)n(CC(=O)c2cccc(OC)c2)c2ccccc21 | -13.2% (inactive)
O=C(CCNS(=O)(=O)c1ccccc1C(F)(F)F)NCc1ccc2c(c1)OCO2 | 78.1% (active)
Cc1onc(-c2ccccc2)c1C(=O)Nc1ccccc1C#N | 62.8% (active)
COC(=O)[C@@H](NC(=O)Nc1cc(Cl)ccc1C)C(C)C | 10% (inactive)
C=CCOc1ccc(/C=N/n2cncn2)cc1OC | 57.5% (active)

SMILES | inhibition
NS(=O)(=O)c1ccc(CCNC(=O)Nc2ccc(Cl)cc2)cc1 | 30.4% (inactive)
O=C(NC(=O)c1ccccc1)NC(=O)c1ccccc1 | 12.8% (inactive)
O=C(Cc1c(F)cccc1Cl)N1CCN(C(=O)c2ccco2)CC1 | 11.7% (inactive)
CCCn1c(SCC(=O)Nc2cccc(C(=O)OCC)c2)nnc1-c1ccoc1C | 15.8% (inactive)
CCOc1cccc(SCc2noc(C(=O)NC(C)C)c2C(=O)O)c1 | 73.7% (active)
CC(=O)c1sc2nc(SCC(=O)N3CCCCC3)[nH]c(=O)c2c1C | 95.6% (active)
CCC(C)OC(=O)C(C)Oc1ccc(-c2ccccc2)cc1 (stereo not given) | 79.9% (active)
CC(C)(C)NS(=O)(=O)CC12CCC(CC1=O)C2(C)C (stereo not given) | 24% (inactive)
O=C(Nc1ccc2c(c1)OCCO2)C1CCCN(c2ncccn2)C1 (stereo not given) | -3.8% (inactive)
O=C(CN1C(=O)COc2ccccc21)Nc1ccc(F)cc1 | 39% (inactive)
CCOC(=O)N1CC=C2C(C#N)=C(N)C(C#N)(C#N)[C@H](c3cccs3)[C@H]2C1 | 11.7% (inactive)
CC1=Nn2c(nnc2-c2ccccc2)SC1 | -4.9% (inactive)
Fc1ccc(-c2nnc(CSc3nnc(-c4ccc5c(c4)OCO5)o3)o2)cc1 | -13.3% (inactive)
Cc1noc(C)c1COC(=O)c1cc2ccccc2cc1O | 91.6% (active)
COC(=O)[C@H](Cc1ccccc1)NC(=O)N1CC(C)OC(C)C1 (stereo not given in full) | 4.3% (inactive)
CCOc1ccc(OCc2ccc(C(=O)Nc3cccc(C)n3)o2)cc1 | 40.9% (inactive)
CCOc1ccc(C(C)C)cc1S(=O)(=O)n1nc(C)cc1C | 91.3% (active)
Cc1ccsc1-c1nc(CSCC(=O)NCCN2CCCC2)c(C)o1 | 7.3% (inactive)
Cc1ccc(-c2csc(NC(=O)Cc3cccs3)n2)cc1C | 26.9% (inactive)
N#Cc1c(N)n(CCOC(=O)c2ccc(Cl)cc2)c2nc3ccccc3nc12 | 14.9% (inactive)
CCN(CC)CCN1C(=O)C(=O)/C(=C(/O)c2cnn(-c3ccccc3)c2C)C1c1cccs1 (stereo not given) | -11.5% (inactive)
Cc1ccc(C)c(NC(=O)C2CCCN2C(=O)OC(C)(C)C)c1 (stereo not given) | -1.5% (inactive)
COC(=O)c1ccc(S(=O)(=O)c2ccc(C(=O)OC)s2)s1 | 49.3% (inactive)
COc1cc(OC)cc(-c2nc3nc(C)c(CCC(=O)NCc4ccco4)c(C)n3n2)c1 | 15.8% (inactive)
Cc1ccc(N2C(=O)C(Cc3ccccc3)NC2=S)cc1 (stereo not given) | 78.4% (active)
